# Test results from PubChem BioAssay (NCI).
# The panel holds about 79,000 compounds, 15% with a hit somewhere; the sample as a whole holds those more often. Unmarked numbers belong to inactive results. Active and inactive are the calls of the source. Cut-off read from the data, not from the text of the source: active = growth inhibition above about 70%; inactive = the rest.
# Legend:
# [1] = NCI Yeast Anticancer Drug Screen. Data for the rad50 strain (AID 155);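 note: 0% = growth of vehicle-only cultures of the same strain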; conditions: S. cerevisiae rad50 strain growth inhibition, active compounds read high
# Method in brief: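 Relative growth inhibition (compound vs vehicle) was measured in yeast with a defined repair-gene alteration.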
# [2] = NCI Yeast Anticancer Drug Screen. Data for the mec2-1 strain (AID 157); conditions: S. cerevisiae mec2-1 strain, active compounds read high
# Method in brief: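 Test agents were screened against the mec2-1 yeast strain, with defined DNA repair or cell cycle alteration. Growth was scored as inhibition against vehicle-only controls.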
# [3] = NCI Yeast Anticancer Drug Screen. Data for the sgs1 mgt1 strain (AID 161);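 note: 0% = growth of cultures given vehicle only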; conditions: S. cerevisiae sgs1 mgt1 strain, active compounds read high
# Method in brief: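 Inhibition of yeast growth, normalised to vehicle-treated controls, is reported for a strain bearing genetic alterations in DNA damage repair.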
# [4] = NCI Yeast Anticancer Drug Screen. Data for the cln2 rad14 strain (AID 165);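 note: 0% = growth equal to vehicle treated cultures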; conditions: S. cerevisiae cln2 rad14 strain, active compounds read high
# Method in brief: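 Growth of compound-exposed yeast (cln2 rad14 genotype) measured and expressed as inhibition relative to vehicle.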
# [5] = NCI Yeast Anticancer Drug Screen. Data for the bub3 strain (AID 167); conditions: S. cerevisiae bub3 mutant strain, active compounds read high
# Method in brief: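 Screening used yeast with an engineered genetic alteration affecting cell cycle control. Compound-exposed cultures were compared with vehicle cultures, and reduced growth was taken as inhibition.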
# [6] = NCI Yeast Anticancer Drug Screen. Data for the mlh1 rad18 strain (AID 175); conditions: S. cerevisiae mlh1 rad18 strain growth inhibition, active compounds read high
# Method in brief: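 In this whole-cell yeast screen, a strain with altered DNA damage repair is challenged with compound, and its growth is measured against matched vehicle-treated controls.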
# [7] = at 5.0 µM (retest, dose inferred, filed as 0.5)
# [8] = at 50.0 µM (retest, dose inferred, filed as 5.0)
Compound,"growth inhibition [1, 7]","growth inhibition [1, 8]",growth inhibition ([1]; at 50.0 µM),"growth inhibition [2, 7]","growth inhibition [2, 8]",growth inhibition ([2]; at 50.0 µM),"growth inhibition [3, 7]","growth inhibition [3, 8]",growth inhibition ([3]; at 50.0 µM),"growth inhibition [4, 7]","growth inhibition [4, 8]",growth inhibition ([4]; at 50.0 µM),"growth inhibition [5, 7]","growth inhibition [5, 8]",growth inhibition ([5]; at 50.0 µM),"growth inhibition [6, 7]","growth inhibition [6, 8]",growth inhibition ([6]; at 50.0 µM)
O=C(CN(Cc1ccccc1)Cc1ccccc1)c1ccccc1,-2%,31%,19.6%,1%,34%,-1.8%,-2%,33%,16.9%,3%,45%,1.75%,4%,89% (active),79.7% (active),-1%,57%,15.4%
CN(C)CC1CCC/C(=C\c2ccc(Cl)cc2)C1=O (configuration not stated),-15%,99% (active),80.5% (active),-25%,99% (active),86.8% (active),-28%,99% (active),92.5% (active),-25%,99% (active),87% (active),-38%,99% (active),91.4% (active),-14%,99% (active),91.3% (active)
Nc1ccc(Cc2ccc(N)cc2[N+](=O)[O-])c([N+](=O)[O-])c1,1%,0%,14.6%,5%,7%,25.9%,6%,74% (active),66.8%,5%,31%,39%,-4%,-3%,35.4%,-6%,-2%,-18.9%
CCOc1ccc2c(c1)nc1ccccc1[n+]2CC,2%,22%,20.3%,7%,33%,48.6%,2%,27%,41.4%,2%,9%,56.4%,6%,36%,24.3%,-4%,20%,44.2%
N#CC(C#N)=C(c1ccccc1)c1ccccc1,-8%,99% (active),97.4% (active),13%,100% (active),99.5% (active),18%,99% (active),99.4% (active),-33%,99% (active),99.5% (active),-6%,100% (active),99.3% (active),-4%,100% (active),99.4% (active)
CCN(CC)CCOC(=O)c1ccc(N=Nc2cc(Cl)c(C)cc2O)cc1,26%,98% (active),99.3% (active),29%,99% (active),99.2% (active),55%,99% (active),95.2% (active),13%,98% (active),99% (active),58%,99% (active),99.1% (active),28%,99% (active),99.1% (active)
COC(=O)c1[nH]c(=O)c(C#N)c(C(=O)OC)c1C(=O)c1ccc2ccccc2c1,-1%,31%,80.8% (active),-2%,20%,10.9%,-1%,25%,67.6%,7%,32%,20.3%,7%,41%,24.6%,12%,44%,80.8% (active)
OC1(C2c3ccccc3-c3ccccc32)c2ccccc2-c2ccccc21,66%,90% (active),94.4% (active),38%,94% (active),80.7% (active),45%,94% (active),94.3% (active),11%,90% (active),52.1%,28%,92% (active),81.1% (active),84% (active),93% (active),94.6% (active)
O=C1NN(C2=NNC3(C(=O)N2)c2ccccc2-c2ccccc23)C(c2ccccc2)=N/C1=C/c1ccc(O)cc1,1%,-14%,21.4%,-14%,9%,50%,-9%,23%,65%,-6%,21%,7%,-14%,9%,81.5% (active),-43%,28%,83.2% (active)
Cc1ccc(S(=O)(=O)N2CCN3C(=O)c4ccccc4C32c2ccc(F)cc2)cc1 (configuration not stated),20%,95% (active),31.8%,17%,96% (active),26.3%,88% (active),99% (active),63.2%,28%,98% (active),22.9%,37%,98% (active),50.7%,30%,96% (active),29.2%
C/C(=C\c1ccccc1)c1ccncc1,-17%,48%,64.7%,14%,12%,44.2%,-8%,51%,65.6%,-8%,21%,35.9%,-9%,48%,45.8%,-11%,24%,54.9%
Oc1ccc(CNCc2ccccc2)c2cccnc12,20%,98% (active),98.4% (active),4%,97% (active),97% (active),0%,98% (active),96.2% (active),-26%,96% (active),94.6% (active),-5%,99% (active),98.1% (active),4%,99% (active),98.2% (active)
O=C(Nc1ccccc1)c1cc(Cl)ccc1O,-12%,33%,62.8%,3%,46%,76% (active),32%,61%,71.8% (active),24%,33%,58.5%,25%,49%,74.7% (active),21%,74% (active),84% (active)
COc1cc2c(cc1O)C1Cc3ccc(OC)c(O)c3C(C2)N1C (configuration not stated),22%,21%,66.3%,22%,10%,-3.45%,16%,13%,-4.65%,22%,19%,-5.45%,16%,24%,-5.65%,23%,20%,-68%
Cc1c(N)cccc1[N+](=O)[O-],2%,8%,97.8% (active),-6%,6%,98.6% (active),-3%,-1%,97.4% (active),-1%,7%,95.5% (active),3%,15%,98.2% (active),0%,2%,98.5% (active)
COC(=O)c1nc(=S)[nH]c(C(=O)OC)c1C(=O)c1ccccn1,7%,93% (active),82% (active),-3%,84% (active),75% (active),0%,87% (active),84.5% (active),2%,84% (active),70.5% (active),6%,86% (active),82.8% (active),-15%,91% (active),89.1% (active)
COC(=O)CCC(NC(=S)N/N=C/c1ccccn1)C(=O)OC (configuration not stated),-2%,29%,72.1% (active),-54%,47%,49.1%,-25%,41%,57.4%,-11%,33%,60.8%,-6%,59%,71.8% (active),-30%,48%,61.8%
C[C@@]12C(=O)OC(=O)[C@]1(C)[C@H]1CC[C@@H]2O1,96% (active),98% (active),93.2% (active),94% (active),99% (active),94.2% (active),97% (active),97% (active),93.3% (active),78% (active),98% (active),91.8% (active),70% (active),99% (active),92.8% (active),96% (active),98% (active),92.5% (active)
O=S(=O)(O)c1cc(N=Nc2ccc(O)c(O)c2)ccc1/C=C/c1ccc(N=Nc2ccc(O)c(O)c2)cc1S(=O)(=O)O,29%,83% (active),57%,30%,89% (active),67.6%,23%,89% (active),68.5%,31%,31%,18.8%,34%,86% (active),76.3% (active),33%,83% (active),75.4% (active)
